# Experimental data published in PubChem BioAssay (NCATS).
# Results filed as inconclusive are left out. Where a call stands in place of a potency, no number is given. Calls of active or inactive are those of the source. Calls follow the shape of the dose curve; as a rule, active = well fitted cell-killing curve with a large enough effect; inconclusive = small, poorly fitted or top-dose-only effect, or effect the other way; inactive = no such curve, though single readings can be large or run the other way.
# How the values were obtained:
# [1] = Quantitative High-Throughput drug screen in 47 multiple myeloma cell lines against the NCATS MIPE library collection: XG1_PLB cell viability assay (AID 1919866); also: nearly all actives have a fitted effect of over 35% in size
# Method in brief: (§1)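 MIPE 4.0 approved/investigational drugs; 500 cells/well; 48 h 37 °C humidified 5% CO2; CTG luminescence readout; DMSO = 100%, media = 0% viability.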
# [2] = Quantitative High-Throughput drug screen in 47 multiple myeloma cell lines against the NCATS MIPE library collection: OPM2_DSMZ cell viability assay (AID 1919872); also: nearly all actives have a fitted effect of over 30% in size
# Method in brief: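 Steps: seed 500 cells per well; pin-transfer MIPE 4.0 library; incubate 48 h at 37C, 5% CO2, humidified; add CellTiter-Glo, 5 min room temperature; read luminescence.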
# [3] = Quantitative High-Throughput drug screen in 47 multiple myeloma cell lines against the NCATS MIPE library collection: KMS11_JCRBsus cell viability assay (AID 1919873); also: nearly all actives have a fitted effect of over 50% in size
# Method in brief: as §1
# [4] = Quantitative High-Throughput drug screen in 47 multiple myeloma cell lines against the NCATS MIPE library collection: KMS28BM_JCRB cell viability assay (AID 1919874); also: nearly all actives have a fitted effect of over 35% in size
# Method in brief: as §1
# [5] = Quantitative High-Throughput drug screen in 47 multiple myeloma cell lines against the NCATS MIPE library collection: PE2_PLB cell viability assay (AID 1919869); also: nearly all actives have a fitted effect of over 35% in size
# Method in brief: as §1
# [6] = Quantitative High-Throughput drug screen in 47 multiple myeloma cell lines against the NCATS MIPE library collection: PCM6_Riken cell viability assay (AID 1919870); also: nearly all actives have a fitted effect of over 30% in size
# Method in brief: as §1
# [7] = Quantitative High-Throughput drug screen in 47 multiple myeloma cell lines against the NCATS MIPE library collection: RPMI8226_ATCC cell viability assay (AID 1919871); also: nearly all actives have a fitted effect of over 30% in size
# Method in brief: as §1
# [8] = Quantitative High-Throughput drug screen in 47 multiple myeloma cell lines against the NCATS MIPE library collection: VP6_DJ cell viability assay (AID 1919867); also: nearly all actives have a fitted effect of over 40% in size
# Method in brief: as §1
# [9] = Quantitative High-Throughput drug screen in 47 multiple myeloma cell lines against the NCATS MIPE library collection: UTMC2_PLB cell viability assay (AID 1919868); also: nearly all actives have a fitted effect of over 55% in size
# Method in brief: as §1
# Potency is read from the fitted curve at half-maximal effect.
SMILES,Potency [1],Potency [2],Potency [3],Potency [4],Potency [5],Potency [6],Potency [7],Potency [8],Potency [9]
COc1ccc2c(c1)c(CC(=O)OCC(=O)O)c(C)n2C(=O)c1ccc(Cl)cc1,inactive,inactive,inactive,inactive,–,–,–,–,–
O=C(O)CSCC(=O)NC1CCSC1=O (stereo not drawn),inactive,–,inactive,inactive,inactive,inactive,inactive,–,–
CCCCOc1ccc(CC(=O)NO)cc1,inactive,–,–,inactive,–,inactive,–,–,–
CCN(C)C(=O)Oc1cccc([C@H](C)N(C)C)c1,inactive,inactive,inactive,inactive,inactive,–,–,–,–
CC(=O)[C@H]1CC[C@H]2[C@@H]3CC=C4C[C@@H](O)CC[C@]4(C)[C@H]3CC[C@]12C,inactive,inactive,inactive,inactive,inactive,–,–,–,–
O=C(N[C@H](CO)[C@H](O)c1ccc([N+](=O)[O-])cc1)C(Cl)Cl,inactive,inactive,inactive,inactive,–,–,–,–,–
CNC1CCCN(c2c(F)cc3c(=O)c(C(=O)O)cn(C4CC4)c3c2OC)C1 (stereo not drawn),inactive,–,9.35 µM (active),–,inactive,inactive,inactive,–,–
CCc1c2c(nc3ccc(OC(=O)N4CCC(N5CCCCC5)CC4)cc13)-c1cc3c(c(=O)n1C2)COC(=O)[C@]3(O)CC,–,–,–,0.469 µM (active),0.935 µM (active),13.2 µM (active),–,1.18 µM (active),0.418 µM (active)
C#CCN[C@@H]1CCc2ccccc21,inactive,inactive,inactive,inactive,inactive,–,–,–,–
Cn1nnc2c(C(N)=O)ncn2c1=O,inactive,inactive,inactive,–,inactive,–,inactive,–,–
Cc1noc(NS(=O)(=O)c2ccc(N)cc2)c1C,inactive,inactive,inactive,inactive,inactive,inactive,inactive,–,–
C[C@@H](CN1CC(=O)NC(=O)C1)N1CC(=O)NC(=O)C1,14.8 µM (active),inactive,inactive,–,–,–,inactive,–,2.96 µM (active)
CC(C)(Sc1cc(C(C)(C)C)c(O)c(C(C)(C)C)c1)Sc1cc(C(C)(C)C)c(O)c(C(C)(C)C)c1,–,–,inactive,inactive,6.62 µM (active),–,–,18.7 µM (active),5.9 µM (active)
CC(C(=O)O)c1ccc2c(c1)CC(=O)c1ccccc1S2 (stereo not drawn),–,inactive,–,–,inactive,–,–,–,–
Cc1ccnc2c1NC(=O)c1cccnc1N2C1CC1,–,inactive,inactive,inactive,26.4 µM (active),26.4 µM (active),inactive,26.4 µM (active),–
COc1cnc(NS(=O)(=O)c2ccc(N)cc2)nc1,–,inactive,–,–,inactive,–,inactive,20.9 µM (active),–
C[C@@H](NCCCc1cccc(C(F)(F)F)c1)c1cccc2ccccc12,–,inactive,inactive,inactive,inactive,–,–,–,–
Cc1cccc(Nc2ccncc2S(=O)(=O)NC(=O)NC(C)C)c1,–,inactive,–,–,inactive,–,–,7.43 µM (active),inactive
COC(=O)Nc1nc2ccc(Sc3ccccc3)cc2[nH]1,–,3.32 µM (active),0.935 µM (active),0.935 µM (active),1.18 µM (active),–,–,1.05 µM (active),2.09 µM (active)
C[C@]12C=CC(=O)C=C1CC[C@@H]1[C@@H]2C(=O)C[C@@]2(C)[C@H]1CC[C@]2(O)C(=O)CO,–,–,inactive,inactive,–,inactive,–,inactive,–
Cc1oc(=O)oc1CN1CCN(c2cc3c(cc2F)c(=O)c(C(=O)O)c2n3C(C)S2)CC1 (stereo not drawn),–,–,inactive,inactive,13.2 µM (active),–,inactive,inactive,–
CCC(C)(C)c1ccc(CC(C)CN2C[C@@H](C)O[C@@H](C)C2)cc1 (stereo partly drawn),–,inactive,–,–,–,–,–,16.6 µM (active),inactive
COc1cccc(N(C)C(=S)Oc2ccc3c(c2)CCCC3)n1,–,inactive,29.6 µM (active),–,inactive,–,18.7 µM (active),–,inactive
